# Bioassay records: PubChem BioAssay, National Center for Advancing Translational Sciences (NCATS)
# Most compounds without a hit are left out; they make up all but 8.9% or so of the library.
# DRD3 agonist: agonists of human D3 dopamine receptor | P35462 | D3R DiscoveRx beta-arrestin cells, luminescence, 90 min | max activation, % | 410,000 tested, 0.58% active | AID 652048; in the data active = max activation above about 30%; also: 0% is about no effect
# Target sequence (P35462 whole entry, looked up): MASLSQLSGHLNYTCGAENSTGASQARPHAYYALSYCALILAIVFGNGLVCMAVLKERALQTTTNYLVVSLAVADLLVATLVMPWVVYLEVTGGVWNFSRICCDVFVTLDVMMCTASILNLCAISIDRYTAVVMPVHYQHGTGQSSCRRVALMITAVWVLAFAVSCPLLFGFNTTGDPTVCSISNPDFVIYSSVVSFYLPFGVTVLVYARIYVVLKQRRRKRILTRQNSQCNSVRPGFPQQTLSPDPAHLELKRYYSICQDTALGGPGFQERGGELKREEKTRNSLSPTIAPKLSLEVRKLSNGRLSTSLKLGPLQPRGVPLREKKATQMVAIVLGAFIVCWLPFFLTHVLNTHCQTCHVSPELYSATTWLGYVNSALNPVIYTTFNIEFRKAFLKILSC
#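 Agonist mode: compounds and dopamine controls were applied to plated cells for 90 min at 37 degrees C after an overnight attachment at 1500 cells/well. Luminescent read-out followed 30 - 60 minutes at room temperature with DiscoveRx detection reagent.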
# SW480 rereplic: inducers of DNA re-replication in SW480 colon cancer cells; Potency, µM (doses to about 46.1 µM), for inactives: at the highest dose re-replication activation, actives largely listed as activators; 340,000 tested, 1.8% active; SW480 DNA re-replication, Hoechst DNA content imaging, 48 h; also: potency is read from the fitted curve at half-maximal effect; % of control where 0% means no effect; nearly all actives have a fitted effect of over 55% in size
#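 250 cells/well; 23 nL cpd via pin tool; 48 hr, 37 C, 5% CO2; Hoechst 40 min; imager read of total nuclear intensity, ex 405/em 500-530 nm.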
# DRD3 antagonist: blocks the human D3 dopamine receptor; 360,000 tested, 2.5% active; AID 652054; max response, negative = inhibition, %; P35462; D3R cells, DiscoveRx beta-arrestin luminescence, antagonist mode; active compounds read low; in the data active = max response below about -50%; inconclusive = no clear call, values can overlap the other calls; also: % is scaled to controls: 0 for no effect and ±100 for the full control effect
#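 Cells expressing the human receptor were seeded at 1500 cells/well, incubated overnight at 37 degrees C in 5% CO2, then exposed to library compounds with dopamine controls for 90 minutes at 37 degrees C before luminescent detection.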
# KB-3-1 tox: KB-3-1 parental cell cytotoxicity. Potency, µM (top dose mostly 46.1 µM), most hits filed as cytotoxic. KB-3-1 viability, CellTiter-Glo ATP luminescence, 72 h. 400,000 tested, 1.4% active; also: potency is read from the fitted curve at half-maximal effect; % is scaled to controls: 0 for no effect and ±100 for the full control effect; nearly all actives have a fitted effect of over 60% in size
#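 KB-3-1 cells, DMEM (no phenol red) + 10% FBS; compound by pin transfer, 72 h, 37 °C. Readout: CellTiter-Glo luminescence after 10 min. Data normalized, curve-fitted.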
# KB-V1 MDR tox: KB-V1 MDR subline cytotoxicity; KB-V1 MDR cells viability, CellTiter-Glo, 72 h; 400,000 tested, 3.4% active; Potency, µM (titrated, usually from 46.1 µM), usual class: cytotoxic; also: potency is read from the fitted curve at half-maximal effect; % is scaled to controls: 0 for no effect and ±100 for the full control effect; nearly all actives have a fitted effect of over 60% in size
#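 KB-V1 cells (P-gp-expressing MDR subline of KB-3-1) in phenol-red-free DMEM with 10% FBS were exposed to library compounds over a concentration series for 72 h at 37 degrees C. Viability read by CellTiter-Glo luminescence; concentration-effect curves fitted after normalization.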
# MCF10A rerep: DNA re-replication induction in MCF 10a cells. MCF 10A DNA re-replication, Hoechst nuclear intensity, 48 h. Potency, µM (doses to about 46.1 µM), without a hit: at the highest dose activity, positive = re-replication, actives largely listed as activators. 350,000 tested, 2.9% active. AID 624296; also: potency is read from the fitted curve at half-maximal effect; % of control where 0% means no effect; nearly all actives have a fitted effect of over 50% in size
# Starred values were filed as active, the others as inactive; i = inactive; ? = inconclusive; · = no result given. Unless noted, calls follow the shape of the dose curve; as a rule, active = well fitted curve in the direction sought with a large enough effect; inconclusive = small, poorly fitted or top-dose-only effect, or another doubt; inactive = no such curve, though single readings can be large; an effect the other way counts as inactive or inconclusive.
SMILES,DRD3 agonist,SW480 rereplic,DRD3 antagonist,KB-3-1 tox,KB-V1 MDR tox,MCF10A rerep
COc1ccc(-c2cn3nc(SCC(=O)Nc4cccc(C)c4C)ccc3n2)cc1,2.7,·,·,i,?,·
CCn1c(COc2ccccc2)nnc1SCC(=O)CC(=O)Nc1ccccc1OC,-2.8,-0.7%,-4.6,i,i,28.6%
CCC(CCc1ccccn1)C(=O)c1ccccc1 (stereo not drawn),-10.9,17.3%,-22.2,i,?,11.8%
COc1ccc(CN(CCC(c2ccc(F)cc2)C2CCOC(C)(C)C2)C(=O)c2ccco2)cc1 (stereo not drawn),4.0,4.6%,16.1,?,?,23.1µM*
Cc1ccc(C)c(N2CCN(c3nc4ccccc4c4nc(CCn5nc(C)cc5C)nn34)CC2)c1,4.0,·,·,i,i,·
CCOc1ccc(C(=O)Nc2ccc3nc(Nc4cccc(C(F)(F)F)c4)cc(C)c3c2)cc1OCC,5.5,·,·,i,i,·
COc1ccc2c(c1)CC(C(=O)NCCN1CCN(c3cccc(Cl)c3)CC1)CO2 (stereo not drawn),-8.1,·,·,i,i,·
Cc1ccc2c3c(cccc13)-c1ccccc1C2=O,5.7,2.3%,3.3,i,?,15.3%
CC1CCN(CCc2nc3cc(NC(=O)COc4ccc(Cl)cc4)ccc3n2C)CC1,-20.4,18.4µM*,?,?,i,16.4µM*
CC1(CCc2ccccc2)NC(=O)N(CC(=O)Nc2ccc(OC(F)F)cc2)C1=O (stereo not drawn),-0.4,1.2%,13.4,i,20.6µM*,3.6%
CCN=C1S/C(=C\c2ccc(Sc3ccc(Cl)cc3)o2)C(=O)N1CC,-14.0,?,-25.9,?,i,?
COc1cc(CNC2CCCC2)c(Br)cc1OC1CCCC1,-22.1,25.2%,-6.6,i,?,13.5%
O=C(Nc1ccc(Br)cc1F)C1CCN(c2nc3ccccc3[nH]2)CC1,-6.0,·,·,i,i,·
Cc1ccc(CN2C(=O)C3(SCC(=O)N3c3ccc(C)c(C)c3)c3ccccc32)cc1 (stereo not drawn),-10.0,·,·,20.6µM*,18.4µM*,·
O=C(C1CCN(S(=O)(=O)c2cccc3nonc23)CC1)N1CCN(c2ccc(F)cc2)CC1,-2.9,·,·,i,i,·
Cc1ccccc1OCc1n[nH]c(=S)n1-c1cccc(Cl)c1,-2.9,2.8%,-4.7,i,i,-1.3%
Cc1ccc2sc(N(CCCN(C)C)C(=O)c3ccc(Br)s3)nc2c1C,-23.5,-63.5%,?,?,?,13µM*
COc1ccc(N2CCN(C(CNC(=O)C(=O)NCCC3=CCCCC3)c3ccco3)CC2)cc1 (stereo not drawn),6.0,9.6%,5.5,i,2.59µM*,14.9%
Cc1[nH]c(C)c(S(=O)(=O)Nc2cccc(Cl)c2C)c1C(=O)N1CCCCC1,-4.6,0.9%,-51.2*,i,i,-2.5%
N#CC(C#N)=C(Nc1ccc(F)cc1)SCc1cccc(Br)c1,-3.0,?,-6.3,10.3µM*,9.2µM*,3.26µM*
COc1ccc(C(=O)Nc2ccccc2C(=O)OCc2cc(=O)n3c4c(sc3n2)CCCC4)cc1,-11.4,·,·,·,·,·
COc1cccc(/C=N/Nc2cc(-n3nc(C)cc3-c3ccccc3)ncn2)c1O,38.3*,?,23.6,?,?,3.66µM*
CC(C)c1nc2ccccc2c2nnc(SCC(=O)NCc3ccco3)n12,7.0,13.9%,16.3,?,4.11µM*,?
O=C(O)C1C(C(=O)Nc2ccc(Cl)cc2)C2C=CC1C21CC1 (stereo not drawn),9.7,-5.3%,-22.5,i,20.6µM*,?
Cc1cnc2ccc(I)cc2c1/C=C/c1ccc(N(C)C)cc1,·,·,·,11.6µM*,?,·
Cc1ccc(C(=O)N2CCCN(c3nc4cc5c(cc4cc3C#N)OCO5)CC2)cc1,-3.6,13µM*,2.1,?,23.1µM*,8.2µM*
